Screening results from PubChem.
Only some compounds are listed: those with a hit (about 1.3% of all), similar ones and a draw of the others.
PGC1a acetyl inh = PGC1a acetylation modulation, inhibitor mode | U2OS PGC1a acetylation, AlphaScreen anti-acetyl-lysine; with virally co-expressed GCN5 acetyltransferase | inhibition, % at 15.6 µM | 350,000 compounds, 0.17% hits;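 active = every replicate shows inhibition of at least 40%; inconclusive = mean inhibition at least 40% but some replicate below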;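 note: 0% = neutral control wells and 100% = positive control wells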
Statin myotox sup = suppression of simvastatin myotoxicity; C2C12 myotubes + simvastatin, ATP luminescence, 48 h; scaled: DMSO 0, geranylgeraniol control 100; rescue of ATP level, % at 7.49 µM; AID 602340; 330,000 compounds, 0.78% hits;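 active = mean ATP rescue above about 67%, or every replicate alone reaching that limit, limit read from the data, passing the limit was not always enough; inconclusive = no clear call, values can overlap the other calls; inactive = mean under the limit and some replicate under it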;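 note: myotubes were challenged with 10 µM simvastatin during compound exposure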
AI-2 QS mod = Vibrio harveyi AI-2 quorum sensing modulation; Vibrio harveyi JMH597 AI-2 luminescence/OD600 ratio, 9 h; stronger effect = lower value; strain lacks LuxN and CqsS sensors; 0 = neutral-control median; activity change, % at 7.5 µM; 300,000 compounds, 0.4% hits; AID 2094; in the data active = activity change below about -75%, passing the limit was not always enough; inconclusive = no clear call, values can overlap the other calls;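 note: luminescence divided by OD600 gain over 9 h not by final OD600 alone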
Rce1 inhib = blocks yeast Ras-converting enzyme; Q03530; yeast membranes, quenched prenylated peptide cleavage fluorescence; calls only; 290,000 compounds, 0.27% hits; AID 2563;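 active = fall in fluorescence gain of 50% or more versus controls, with final raw signal at or below 3038400; inconclusive = same 50% fall but final raw signal above 3038400; inactive = fall in fluorescence gain under 50%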;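 note: plate controls were neutral control wells for no effect and wells lacking membranes for full effect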
Target sequence (Q03530 whole entry, looked up): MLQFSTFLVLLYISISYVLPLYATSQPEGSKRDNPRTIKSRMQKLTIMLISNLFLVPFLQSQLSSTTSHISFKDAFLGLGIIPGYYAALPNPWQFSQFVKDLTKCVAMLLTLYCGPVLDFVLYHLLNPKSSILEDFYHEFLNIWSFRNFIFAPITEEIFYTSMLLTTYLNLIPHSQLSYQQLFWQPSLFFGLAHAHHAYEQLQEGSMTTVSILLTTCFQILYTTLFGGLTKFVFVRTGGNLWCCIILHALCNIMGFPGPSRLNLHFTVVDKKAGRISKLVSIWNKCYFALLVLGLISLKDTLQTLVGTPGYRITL
HIF act = HIF pathway transcriptional activation; U2OS HRE-luciferase reporter, luminescence; normalized: DMSO 0%, desferrioxamine 100%; activation, % at 7.5 µM (by protocol); 300,000 compounds, 0.32% hits;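 active = mean activation of at least 10% of the iron chelator positive control signal, with at least half of replicates also reaching 10%; inconclusive = mean and replicate majority disagree about reaching 10%; inactive = mean and most replicates under 10%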
* hit, by the source's call; i = inactive; ? = inconclusive; . = no result shown; + = active, no number.

SMILES | PGC1a acetyl inh | Statin myotox sup | AI-2 QS mod | Rce1 inhib | HIF act
Cc1cc(C)c2sc(NC(=O)c3ccc([N+](=O)[O-])o3)nc2c1 | . | 45.7 | -86.1* | i | 0.7
COc1ccc(CC(=O)Nc2cc(Cl)ccc2O)cc1 | . | 5.5 | -94.1* | i | -0.1
O=S(=O)(N[C@@H]1CC[C@@H](CCNS(=O)(=O)c2ccccc2Cl)O[C@H]1CO)c1ccccc1 | 61.7* | -1.1 | . | . | .
CCCC(=O)NC(c1ccc(N(C)C)cc1)c1ccc2cccnc2c1O (configuration not stated) | 2.9 | -38.0 | -90.2* | i | 48.2*
Cc1cc(NC(=O)CCCS(=O)(=O)c2nc(-c3cccs3)cc(C(F)(F)F)n2)no1 | -12.1 | . | 9.1 | i | 12.7*
C[C@@H]1CN([C@@H](C)CO)C(=O)c2cc(C#CCc3ccccc3)cnc2O[C@@H]1CN(C)Cc1ccccc1 | 8.1 | . | . | . | .
C[C@@H]1CN([C@@H](C)CO)C(=O)c2cc(NC(=O)c3ccncc3)ccc2O[C@@H](C)CCCCO[C@@H]1CN(C)Cc1ccc(C(F)(F)F)cc1 | . | 120.6* | . | . | .
CNC[C@H]1OCCCC[C@H](C)Oc2ccc(NC(=O)Nc3c(C)noc3C)cc2C(=O)N([C@@H](C)CO)C[C@H]1C | -0.7 | 31.2 | . | . | .
Clc1ccc(C(c2nnnn2C2CCCC2)N2CCN(Cc3ccncc3)CC2)cc1 (configuration not stated) | -10.5 | 3.0 | 37.6 | i | -0.7
COc1ccc(N2CCN(C(=O)CN(C)S(=O)(=O)c3cc(C)ccc3OC)CC2)cc1 | 0.5 | -1.8 | 38.4 | i | 464.5*
CCCNC(=O)Nc1ccc2c(c1)C(=O)N(C)[C@@H]1CC[C@@H](CC(=O)O)O[C@H]1CO2 | -1.3 | 3.9 | . | . | .
O=C(CC1CC1)N1CC(=O)N2[C@@H](CO)[C@@H](c3ccc(-c4ccccc4)cc3)[C@@H]2C1 | -8.7 | . | . | . | .
O=C(COc1cccc(C(F)(F)F)c1)Nc1cccnc1 | -1.2 | -18.0 | 5.9 | i | 0.8
CS(=O)(=O)Nc1ccc(C(=O)N2CCN(c3ccccc3)CC2)cc1 | -33.1 | 115.0* | -1.7 | i | .
CC1OC(CC(=O)O)CC2=C1C(=O)c1c(O)cccc1C2=O (configuration not stated) | 74.8* | . | . | . | .
Fc1cccc(-c2cc3nc(-c4ccccc4)cc(N4CCC5(CC4)OCCO5)n3n2)c1 | 1.7 | 0.5 | 9.5 | + | -0.2
CCOC(=O)c1c(NC(=O)CN2C(=O)NC(C)(c3ccc(OC(F)F)cc3)C2=O)sc(C)c1C (configuration not stated) | . | -7.4 | 30.3 | i | 0.0
O=C(c1cccc(F)c1)N1CCc2ccccc2C1 | -4.8 | . | -0.9 | i | 0.6
CCN(CC)CCCNc1nc(N)c([N+](=O)[O-])c(NCCO)n1 | -6.5 | . | 8.9 | i | 0.2
C#CCN(C[C@@H]1[C@@H](OC(=O)NCc2ccccc2F)[C@@H](OC(=O)NCc2ccccc2F)Cn2c(=O)ccc(=O)n21)S(=O)(=O)c1ccc(C)cc1 | 60.4* | 3.3 | . | . | .
Cc1ccccc1Oc1cc(-n2ncc(Cl)c(Cl)c2=O)ncn1 | 69.3* | . | . | . | .
O=C(CN(C(=O)CCC(=O)Nc1nccs1)c1ccc(F)cc1)NCC1CCCO1 (configuration not stated) | -2.0 | 5.8 | 1.5 | i | -0.2
CCc1nnc(SCC(=O)Nc2ccc(C(C)=O)cc2)nc1CC | 13.7 | 112.5* | 37.2 | i | 0.0
CCN(CC)CCNc1nc2ccccc2n1C | 2.6 | 5.2 | 41.4 | i | -37.0
O=C(CSC1=Nc2ccccc2C2CC=NN12)NCc1ccco1 (configuration not stated) | -22.3 | 97.7* | . | . | .
SMILES | PGC1a acetyl inh | Statin myotox sup | AI-2 QS mod | Rce1 inhib | HIF act
c1ccc(CNc2nc(N3CCN(Cc4ccccc4)CC3)nc3ccccc23)cc1 | -28.8 | -16.9 | 22.6 | + | -0.1
C[C@H]1CN([C@@H](C)CO)C(=O)c2cccc(NS(=O)(=O)c3cn(C)cn3)c2O[C@@H]1CN(C)C(=O)Nc1ccccc1 | 4.8 | . | . | . | .
CCN1C(=O)/C(=C2\C=Cc3cc(C)ccc3N2CC)OC1=S | -6.3 | 2.0 | 23.2 | i | -0.1
COCC(=O)N(C)C[C@@H]1Oc2cc(C#C[C@H](C)O)ccc2S(=O)(=O)N([C@H](C)CO)C[C@@H]1C | -4.5 | -0.8 | . | . | .
Cc1cc(C)c2c(N)c3ccccc3nc2n1 | 14.7 | 50.6 | 16.8 | i | 19.8*
CNC[C@@H]1OCCCC[C@@H](C)Oc2ccc(NC(=O)Nc3ccc(C(F)(F)F)cc3)cc2C(=O)N([C@H](C)CO)C[C@@H]1C | 0.2 | -19.0 | . | . | .
C[C@H]1CN([C@@H](C)CO)C(=O)c2cc(C#Cc3ccncc3)cnc2O[C@H]1CN(C)CC1CCCC1 | 4.4 | . | . | . | .
CCN1CCN(C(c2ccc(C(F)(F)F)cc2)c2ccc3cccnc3c2O)CC1 (configuration not stated) | 13.8 | 43.6 | -119.3* | i | 6.2
Cc1cc(C)cc(NC(=O)Cn2nnc(C(=O)NCc3ccccc3Cl)c2N)c1 | 3.1 | -0.6 | 10.3 | i | -1.1
CCOC(=O)c1cc2c(=O)[nH]ccc2nc1C | 4.0 | -7.5 | 18.4 | + | 0.4
Oc1ccc(Cl)cc1Cc1cc(Cl)ccc1O | . | 2.3 | -112.3* | i | 0.1
Cc1noc(C)c1NC(=O)Nc1cccc2c1O[C@H](CN(C)C(=O)Nc1c(C)noc1C)[C@H](C)CN([C@H](C)CO)C2=O | 3.3 | 4.5 | . | . | .
CC(=O)c1ccc(-c2ccc(C(=O)N3CCC(C(N)=O)CC3)o2)cc1 | -4.1 | 8.3 | 10.9 | + | 1.2
O=C1C[C@@H]2c3c(cccc3CN1Cc1ccccc1F)C[C@@H](O)[C@H]2O | -0.4 | 126.2* | . | . | .
CC(C)[C@H](NC(=O)c1ccccc1)C(=O)OCC(=O)c1ccc2c(c1)NC(=O)CO2 | 2.4 | 5.1 | 7.5 | i | -0.6
O=C(CN1C(=O)NC2(CCCC2)C1=O)N1CCN(C(=O)c2ccco2)CC1 | . | 11.7 | 17.3 | i | 0.0
Cc1ccc2c(c1)cc(C(=O)NCc1ccccc1)n2C | -3.6 | 30.8 | -10.8 | i | 23.0*
O=C(O)c1cc(NS(=O)(=O)c2ccc3ccccc3c2)ccc1O | 3.6 | -3.9 | 21.1 | i | 0.2
O=C(Nc1ccccc1F)N[C@H]1CC[C@@H](CC(=O)N2CCCCC2)O[C@@H]1CO | -4.3 | 7.1 | . | . | .
Cc1cccn2cc(CNc3ccccc3)nc12 | -4.5 | 108.6* | -42.8 | i | 1.2
C[C@H]1CN([C@@H](C)CO)C(=O)c2cc(-c3cccc(C#N)c3)cnc2O[C@@H]1CN(C)Cc1cccnc1 | 5.2 | -13.0 | . | . | .
O=C(/C(=C/c1ccc(Cl)cc1)c1nc2ccccc2[nH]1)c1cccs1 | 1.1 | 181.3* | 22.7 | i | -4.1
C[C@H](CO)N1C[C@H](C)[C@@H](CN(C)Cc2ccc(C(F)(F)F)cc2)Oc2ccc(NC(=O)C3CCCCC3)cc2CC1=O | -4.5 | 70.9* | . | . | .
C[C@H](CO)N1C[C@H](C)[C@@H](CN(C)CC2CCCC2)Oc2ncc(C#Cc3ccncc3)cc2C1=O | -23.2 | 102.6* | . | . | .
CCC(=O)Nc1ccc2c(c1)OC[C@@H](C)N(C(=O)Cc1cccnc1)C[C@@H](C)[C@@H](OC)CN(C)C2=O | -1.2 | -6.4 | . | . | .
C[C@@H]1CCCCO[C@@H](CN(C)S(=O)(=O)c2cccs2)[C@@H](C)CN([C@H](C)CO)C(=O)c2cc(NC(=O)CCCN(C)C)ccc2O1 | -0.6 | . | . | . | .
CC(C(=O)O)n1c(C(F)(F)F)nc2ccccc21 (configuration not stated) | 13.0 | 131.8* | 2.3 | i | 0.0
O=C(Nc1cccnc1Oc1ccc(Cl)cc1)c1cccc2ccccc12 | 5.8 | 11.7 | 16.6 | + | -0.6
Cc1ccc(S(=O)(=O)N(C)C[C@@H]2Oc3ccc(NC(=O)NC4CCCCC4)cc3C(=O)N([C@H](C)CO)C[C@@H]2C)cc1 | -10.5 | -158.6 | . | . | .
